Assay outcomes: PubChem BioAssay, National Center for Advancing Translational Sciences (NCATS)
Hits are enriched below; roughly 10% of the tested compounds scored in any of these assays.
G9a inh: blocks human histone lysine methyltransferase G9a. Q96KQ7. G9a H3K9 monomethylation, AlphaScreen, 2 h. Potency, µM (titrated, usually from 102 µM), without a hit: at the highest dose activity, negative = inhibition, hits mostly inhibitors. 350,000 compounds, 8.8% hits. AID 504332; further: potency means the concentration at half of the fitted maximal effect; on the % scale 0 is the no-effect control and ±100 the full control effect; nearly all actives have a fitted effect of over 75% in size
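Compounds were preincubated with 20 nM G9a for 15 min, after which biotinylated H3K9 peptide (500 nM) and SAM (20 uM) started a 2 h room-temperature reaction. Monomethylated product was quantified by antibody-based AlphaScreen chemiluminescence.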
CtBP-E1A blk: blocks the CtBP interaction with E1A. AlphaScreen GST-E1A/His-CtBP binding, 1536-well; hits give low values. activity change, % (test concentration not listed). 340,000 compounds, 0.49% hits. AID 651724; in the data active means activity change below about -65%; inconclusive means mostly about -30% to -63%; further: on the % scale 0 is the no-effect control and ±100 the full control effect
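Steps: dispense buffer (Tris pH 8.0, NaCl 300 mM, TCEP 1 mM, BSA, Tween 20); add 5X protein mix (GST-E1A, His-CtBP, 125 nM each); pin 23 nL compound; 2 h at 37 °C, dark; add 5X beads (50 ug/mL); 1 h; read.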
JMJD2A Tudor inh: blocks the human JMJD2A Tudor domain. Potency, µM (titrated, usually from 114 µM), inactives show at the highest dose activity change, negative = inhibition, hits mostly inhibitors. O75164. 390,000 compounds, 4.4% hits. AlphaScreen JMJD2A-Tudor / H3K4me3 peptide binding. AID 504339; further: potency means the concentration at half of the fitted maximal effect; on the % scale 0 is the no-effect control and ±100 the full control effect; nearly all actives have a fitted effect of over 50% in size
Six1-Eya2 blk: inhibitors of human Six1/Eya2 interaction; Q15475+O00167; AlphaScreen GST-Six1/His-Eya2 binding, biochemical; hits give low values; activity change, % (no concentration beside the values); 360,000 compounds, 0.56% hits; in the data active means activity change below about -65%; inconclusive means mostly about -30% to -63%; further: on the % scale 0 is the no-effect control and ±100 the full control effect
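Homogeneous AlphaScreen proximity assay pairing GST-Six1 with His-tagged Eya2 (added as 5X mix: 250 nM and 500 nM) in 50 mM Tris pH 8.0, 300 mM NaCl, 1 mM TCEP. Glutathione donor and nickel acceptor beads; 1 h, 37 °C, dark.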
HP1b binding inh: inhibitors of HP1-beta chromodomain binding to methylated histone tails; Potency, µM (doses to about 114 µM), for the others: top-dose activity change, negative = inhibition, hits mostly inhibitors; AID 540317; AlphaScreen HP1-beta / biotin-H3K9me3 peptide binding; 390,000 compounds, 0.56% hits; P83916; further: potency means the concentration at half of the fitted maximal effect; nearly all actives have a fitted effect of over 70% in size
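HP1-beta protein (50 nM final) preincubated 30 min at room temperature with biotinylated H3(1-18)K9me3 peptide (50 nM) in PBS pH 7.4, 0.01% Tween-20, then compound added for 30 min. AlphaScreen streptavidin donor/nickel chelate acceptor beads (10 ug/mL final), 30 min dark, luminescence read.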
BAZ2B inh: inhibitors of human BAZ2B bromodomain. Q9UIF8. 360,000 compounds, 4.4% hits. Potency, µM (top dose mostly 114 µM), without a hit: at the highest dose activity change, negative = inhibition, usual class: inhibitors. AlphaScreen BAZ2B-H3K14Ac peptide displacement; further: potency means the concentration at half of the fitted maximal effect; on the % scale 0 is the no-effect control and ±100 the full control effect; nearly all actives have a fitted effect of over 60% in size
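Protein-peptide AlphaScreen: BAZ2B 50 nM, b-H3K14Ac 50 nM, 1x PBS pH 7.4 + 0.01% Tween-20. Preincubation 30 min RT; cpd 30 min RT (top 110 uM); beads 20 min RT, light-protected.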
* = called active by the depositor; u = inconclusive; x = no result shown; ! = repeats disagree; [ ] = another dose, or the depositor's remark. Unless noted, the call rests on the fitted dose curve; in most records, active means well fitted inhibition curve with a large enough effect; inconclusive means small, poorly fitted or top-dose-only effect; inactive means no such curve, though single readings can be large or run the other way.

SMILES	G9a inh	CtBP-E1A blk	JMJD2A Tudor inh	Six1-Eya2 blk	HP1b binding inh	BAZ2B inh
O=C(Cn1c(=O)oc2cc(S(=O)(=O)N3CCCC3)ccc21)N1CCN(c2ccccc2F)CC1	u	5	-9%	1	34%	u
CC1=NCCc2c1[nH]c1cc(O)ccc21	1.4µM*!	-11	-19%	-10	39%	4%
Cc1ccc(CC(=O)N2CCN(Cc3ccccc3)CC2)cc1	-52%	x	-10%	-5	58%	-21%
CN(C)c1ccc(/C=C2\C(=O)NC(=O)N(Cc3ccc(F)cc3)C2=O)cc1	x	6	-11%	10	20%	-10%
CCOC(=O)c1c(NC(NC(=O)CF)C(Cl)(Cl)Cl)sc2c1CCCC2 (configuration not stated)	45µM*	-14	40µM*	-13	-6%	-36%
COc1ccc(C(=O)CN2CCOCC2)cc1F	28µM*	-2	-31%	13	34%	-12%
CCN(CC)c1ncnc2c1ncn2[C@@H]1O[C@H](COP(=O)(O)OP(=O)(O)C(Br)(Br)P(=O)(O)O)[C@@H](O)[C@H]1O	30µM*!	x	x	x	x	x
CCn1c(O)c(/C=N/NC(=O)c2ccncc2)c(=O)n(CC)c1=S	-10%	x	-15%	-2	74%	32%
COc1ccc(CCNCc2ccc3c(c2)n(C)c(=O)n3C)cc1	-2%[59 µM]	x	-9%	x	19%	-4%
CCOC(=O)Nc1ccc(NCc2ccc(F)cc2)nc1N	1.2µM*	u	56µM*	0	u	71µM*
CC(C)(C)c1ccc(/C=C2\Oc3cc(OC(=O)N4CCOCC4)ccc3C2=O)cc1	2%[59 µM]	12	u	-10	-17%	-2%
CN(C)c1ccc(/C=C2/C(=O)NC(=O)N(Cc3ccco3)C2=O)cc1	u	-6	-35%	-1	-7%	-31%
Cc1ccc2oc(=O)n(CCC(=O)Nc3ccc(N4CCOCC4)cc3)c2c1	u	6	-18%	-5	20%	-22%
O=C(COc1cc(Cl)ccc1Cl)Nc1ccc(Cl)cc1C(=O)c1ccccc1	-24%[59 µM]	x	-21%	x	17%	-1%
CCCC/C(C)=C/[C@@H](NP(=O)(c1ccccc1)c1ccccc1)c1ccccc1	32µM*	-1	-19%	-4	22%	-37%
CC(=O)c1ccc2c(c1)C1C(Cl)C(Sc3ccccc3[N+](=O)[O-])CC1C(c1ccccc1)N2 (configuration not stated)	10µM*	-23	45µM*	-16	-23%	45µM*
CN(C)[C@@H]1C(=O)C(C(N)=O)=C(O)[C@@]2(O)C(=O)C3=C(O)c4c(O)cccc4[C@@](C)(O)[C@H]3[C@H](O)[C@@H]12	11µM*	-67*!	1.4µM*!	u	4µM*!	2.8µM*
O=C(Oc1ccccc1)N1CCC2(CCCN(C(c3ccccc3)c3ccccc3)C2)CC1	-12%[12.7 µM]	x	x	x	x	x
CCOC(=O)c1c(NC(=O)C(c2ccccc2)c2ccccc2)sc2c1C1CCN2CC1	50µM*	-5	u	-20	1%	u
COc1ccc(/C=C2/C(=O)NC(=O)N(Cc3ccco3)C2=O)cc1	10µM*	x	x	x	x	32µM*
CCOP(=O)(OCC)C1(O)C(=O)Nc2ccc(Br)cc21 (configuration not stated)	18µM*	5	-11%	4	21%	-5%
O=C1Nc2ccc(Cl)cc2C(c2ccccc2Cl)=NC1O (configuration not stated)	19%[59 µM]	x	x	x	x	x
COc1ccc(OC)c(C2C(C#N)=C(N)Oc3c2c(C)nn3-c2ccc(C)cc2)c1 (configuration not stated)	25µM*	-5	-18%[11.4 µM]	2	u	50µM*
COc1ccc(CC2NC[C@H](O)[C@H]2OC(C)=O)cc1 (some centres not stated)	-10%[2.33 µM]	x	x	x	x	x
C=CCN1CC[C@@]2(C)c3cc(O)ccc3CC1[C@@H]2C	45µM*!	-4	-24%	8	29%	2%
SMILES	G9a inh	CtBP-E1A blk	JMJD2A Tudor inh	Six1-Eya2 blk	HP1b binding inh	BAZ2B inh
COc1ccc(C(=O)OC2C[C@H]3CC[C@@H](C2)N3C)cc1OC (some centres not stated)	18%[21.5 µM]	x	x	x	x	x
O=C(Oc1ccc(Cl)c2cccnc12)N1CCCCCC1	14%[59 µM]	2	6%	2	44%	12%
CC[C@H](C)C(=O)O[C@@H]1[C@H](O)[C@@H]2[C@H](CN3C[C@@H](C)CC[C@@H]3[C@@]2(C)O)[C@@H]2C[C@@]34O[C@@]5(O)[C@@H](OC(=O)[C@](C)(O)CC)CC[C@@]3(C)[C@H]5[C@H](OC(C)=O)[C@@H](OC(C)=O)[C@H]4[C@]12O	26%[21.5 µM]	x	x	x	x	x
NS(=O)(=O)c1cc(C(=O)OCC(=O)Nc2ccc3[nH]c(=O)[nH]c3c2)ccc1Cl	1.4µM*	1	-3%	-4	33%	-6%
COc1cc([C@@H]2c3cc4c(cc3C[C@H]3COC(=O)[C@@H]32)OCO4)cc(OC)c1O	x	x	-12%	x	22%	x
Cc1cc(N2C(=O)C3CCCN3C2c2cccc(Cl)c2)no1 (configuration not stated)	-14%[59 µM]	4	-35%	-2	29%	9%
CN1C[C@H](C(=O)NC2(C)OC3(O)[C@@H]4CCCN4C(=O)[C@H](Cc4ccccc4)N3C2=O)CC2c3cccc4[nH]cc(c34)C[C@H]21 (some centres not stated)	x	-1	u	-11	-19%	x
N/C(=N\[N+](=O)[O-])N/N=C/c1ccc(O)cc1	3%	-18	0%	-3	23%	-3%
CN(C)[C@@H]1C(=O)C(C(N)=O)=C(O)[C@@]2(O)C(=O)C3=C(O)c4c(O)ccc(Cl)c4[C@@](C)(O)[C@H]3C[C@@H]12	u	-11	56µM*	-7	18%	18µM*
Cc1cnn(-c2cc(Oc3ccccc3)ncn2)c1	-49%	6	38%	6	89%	0%
Cc1ccc2c(c1)=C/C(=C\c1c(O)[nH]c(=S)[nH]c1=O)C(=O)N=2	3.5µM*	x	x	x	x	u
CC(C)c1ccc(N2C(=O)NC(=O)/C(=C\C=C\c3ccco3)C2=O)cc1	u	-1	u	-19	1%	-27%
COc1cc(NC(=O)CCn2c(=O)oc3ccccc32)cc(OC)c1OC	0%	-9	4%	0	1%	12%
CN1C(=O)C(=Cc2coc3ccccc3c2=O)C(=O)N(C)C1=O	32µM*	x	-18%	1	15%	-4%
CCCN1C[C@H](C)N([C@H](c2ccc(C(=O)N(CC)CC)cc2)c2cccc(OC)c2)C[C@H]1C	7%[59 µM]	x	x	x	x	x
CC1(C)C2CC=C(CN3CCC(O)CC3)C1C2 (configuration not stated)	u	0	3.5µM*	6	-21%	u
CN(C)C(=O)Oc1ccc(Cl)c2ccccc12	-39%[12.7 µM]	7	13%	1	64%	-5%
C=C1[C@@H](C)[C@H]2[C@H](Cc3ccccc3)NC(=O)[C@]23[C@H](OC(C)=O)/C=C/[C@](C)(O)C(=O)[C@@H](C)C/C=C/[C@H]3[C@@H]1O	5%[59 µM]	x	x	x	x	x
